Compounds with a hit are over-represented: about 27% of the library has one in this group of screens.
sEH inhibitor – inhibitors of human soluble epoxide hydrolase. inhibition, % at 2 µM. recombinant human sEH enzymatic activity assay. 91,000 compounds, 0.34% hits. AID 707; in the data active = inhibition above about 80%
CYP2C9 inh – inhibitors of human CYP2C9; 96,000 compounds, 20% hits; CYP2C9 Supersomes, luciferin-H conversion, luminescence; inhibition, % at 5 µM; AID 777;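 active = blocking of liver enzyme CYP2C9 beyond about 50% at 5 µM, limit read from the data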
Target sequence (P11712 whole entry, looked up): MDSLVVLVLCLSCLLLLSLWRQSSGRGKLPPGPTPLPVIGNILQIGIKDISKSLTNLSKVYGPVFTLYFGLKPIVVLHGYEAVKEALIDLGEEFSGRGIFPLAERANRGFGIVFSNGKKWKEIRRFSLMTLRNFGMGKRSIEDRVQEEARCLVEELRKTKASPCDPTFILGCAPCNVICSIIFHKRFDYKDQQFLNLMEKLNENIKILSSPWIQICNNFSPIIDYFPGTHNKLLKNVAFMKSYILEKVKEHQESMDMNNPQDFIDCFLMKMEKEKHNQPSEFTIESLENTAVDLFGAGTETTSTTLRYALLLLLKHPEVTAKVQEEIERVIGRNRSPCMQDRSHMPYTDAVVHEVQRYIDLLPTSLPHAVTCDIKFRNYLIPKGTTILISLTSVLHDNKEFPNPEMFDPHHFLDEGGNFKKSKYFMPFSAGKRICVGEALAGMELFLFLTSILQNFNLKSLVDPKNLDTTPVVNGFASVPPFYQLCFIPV
sEH activator – increases human soluble epoxide hydrolase activity; purified human sEH enzymatic activity, activator screen; activation, % at 2 µM; 91,000 compounds, 0.04% hits; AID 717; in the data active = activation above about 37%
CYP2C19 inh – inhibitors of human CYP2C19; P33261; CYP2C19 Supersomes, luciferin-H EGE luminescence, 30 min; inhibition, % at 5 µM; 96,000 compounds, 21% hits; AID 778;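 active = CYP2C19 inhibition above a set limit at 5 µM in the primary screen, cut at about 50% in these data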
CYP2C9 act – CYP2C9 (human) activation. activation factor at 5 µM. recombinant CYP2C9, luciferin-H conversion, luminescence; hits give high values; factor 1 = untreated enzyme, 0 = blocked. AID 1024. 96,000 compounds, 1.4% hits;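 active = activation factor of 2 or more for CYP2C9 at a 5 µM dose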
CYP2C19 act – cytochrome P450 2C19 (human) activation | recombinant CYP2C19, luciferin-H EGE luminescence; hits give high values; 0 = fully inhibited enzyme, 1 = untreated enzyme | 96,000 tested, under 10 active | P33261 | AID 1025 | activation factor at 5 µM;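 active = activation factor of at least 2 at 5 µM in the primary screen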
Large screens that a line does not name were inactive.

CCOC(=O)c1c(C)[nH]c(C(=O)CN2C(=O)NC(CC)(c3ccccc3)C2=O)c1C (stereo unspecified)	CYP2C9 inh 67, CYP2C19 inh 64
CCCOC(=O)c1ccc(OCC(O)Cn2c(C)nc3ccccc32)cc1 (stereo unspecified)	none (no result: sEH inhibitor, sEH activator)
Cc1cccc(N(CC(=O)N2CCOCC2)S(C)(=O)=O)c1C	none
O=C(O)CCSc1nc2ccc(Br)cc2[nH]1	none
CC(/C=N/NC(=O)c1cc(C(C)(C)C)[nH]n1)=C\c1ccccc1	CYP2C9 inh 60
CC(C)CC(=O)NCC(C)NC(=O)CC(C)C (stereo unspecified)	none
COc1ccc(NC(=O)CSc2nc3c(cc2C#N)CN(C)CC3)cc1	CYP2C9 inh 65.8 (no result: sEH inhibitor, sEH activator)
Cc1nn(CC(=O)N2CCN(Cc3ccccc3)CC2)c(=O)c2ccccc12	CYP2C19 inh 75 (no result: sEH inhibitor, sEH activator)
CN1CCN(S(=O)(=O)c2cccc([N+](=O)[O-])c2)CC1	sEH activator 39 (no result: CYP2C9 inh, CYP2C19 inh, CYP2C9 act, CYP2C19 act)
c1ccc(Nc2nn[nH]n2)cc1	none (no result: sEH inhibitor, sEH activator)
CCCn1cnc2cc(NCc3ccccn3)ccc21	none
COc1ccc(CCNC(=O)CCSc2nc(-c3ccco3)cc(C(F)(F)F)n2)cc1OC	CYP2C9 inh 91, CYP2C19 inh 88
CC(=O)Nc1cccc(C(=O)OCc2ccccc2)c1	CYP2C19 inh 98
CCOC(=O)N1CCN(C(=O)CS(=O)(=O)c2cn(Cc3ccccc3Cl)c3ccccc23)CC1	none
Cn1c(SCc2ccccc2Cl)nc(C(F)(F)F)cc1=O	none
O=C1CN(C(=O)c2ccc(Br)o2)C(c2ccc(F)cc2)c2cc(Cl)ccc2N1 (stereo unspecified)	CYP2C9 inh 73.4
CCC/C(O)=C1\C(=O)CCCC1=NC(C)C(=O)O (stereo unspecified)	none
COc1ccccc1NC(=O)CS(=O)(=O)c1cccc2nsnc12	CYP2C9 act 2.5
CNC(=O)c1ccccc1F	none
CCCC(=O)Nc1cccc(NC(=O)c2ccc3c(c2)OCO3)c1	CYP2C9 inh 52.4
COc1ccc(NC(=O)c2c(Cl)n(C)c3ccccc23)cc1	CYP2C9 act 2.3
CCOc1cccc(C(=O)Nc2nc(-c3ccc(S(=O)(=O)N4CCOCC4)cc3)cs2)c1	CYP2C9 inh 65
CCOC(=O)COc1ccc2c3c(c(=O)oc2c1C)CCC3	CYP2C9 inh 79, CYP2C19 inh 65
CCCC(C(=O)NC1CCCC1)N(C(=O)Cn1nnc(-c2ccc(C)o2)n1)c1ccccc1OC (stereo unspecified)	CYP2C9 inh 80.9, CYP2C19 inh 87.5
CCOc1ccccc1C(=O)NCc1ccc2c(c1)OCO2	CYP2C19 inh 98
c1cc(C(c2nnnn2C2CCCCC2)N2CCN3CCCC3C2)ccn1 (stereo unspecified)	none (no result: CYP2C9 inh, CYP2C19 inh, CYP2C9 act, CYP2C19 act)
COCCCNC(=O)CCCn1c(=O)[nH]c2ccccc2c1=O	none
Cc1cc(=O)oc2cc(OCC(=O)OCC(=O)NCc3ccc4c(c3)OCO4)ccc12	none
Cc1ccc(C(=O)c2oc3ccccc3c2N)cc1	none (no result: CYP2C9 inh, CYP2C19 inh, CYP2C9 act, CYP2C19 act)
COc1ccc(-c2nnc(SCC(=O)Nc3ncc(C)s3)n2-c2ccccc2)cc1OC	CYP2C9 inh 51.3, CYP2C19 inh 61.7
C=CCC(CC=C)(NC(=O)c1ccccc1C)c1ccccc1	CYP2C19 inh 51
COC(=O)c1c(NC(=O)CSc2nnc(-c3ccco3)n2Cc2ccccc2)sc(C)c1C	CYP2C9 inh 62
COc1cccc(-c2nnc3sc(-c4ccccn4)nn23)c1	CYP2C19 inh 63.2
COc1ccc(CCNC(=O)CC2Oc3ccc(Cl)cc3NC2=O)cc1OC (stereo unspecified)	CYP2C19 inh 59 (no result: sEH inhibitor, sEH activator)
Cc1cc(C)nc(NS(=O)(=O)c2ccc(NC(=O)c3ccc(S(=O)(=O)N4CCOCC4)cc3)cc2)n1	none
COc1ccc(Cn2nnc3c(=O)[nH]c(C(=O)NCCc4ccc(F)cc4)nc32)cc1OC	CYP2C9 inh 74 (no result: sEH inhibitor, sEH activator)
O=C(CSc1oc(-c2ccco2)nc1S(=O)(=O)c1ccc(Cl)cc1)NCC1CCCO1 (stereo unspecified)	CYP2C19 inh 76
CC1CN(c2nc(-c3ccc(Br)cc3)nnc2-c2ccccc2)CC(C)N1 (stereo unspecified)	none
CC(NC(=O)NC1CCCCC1)C(c1cccs1)N1CCN(c2ccccc2)CC1 (stereo unspecified)	none
CN(c1ccc(C(=O)N2CCN(Cc3ccc4c(c3)OCO4)CC2)cc1)S(=O)(=O)c1ccccc1	CYP2C9 inh 94, CYP2C19 inh 79
COc1ccc(-c2nc(CS(=O)CC(=O)NCCC3=CCCCC3)c(C)o2)cc1 (stereo unspecified)	none
CCN(CC)c1ccc(NC(=O)c2ccc(Br)o2)cc1	CYP2C19 inh 52 (no result: sEH inhibitor, sEH activator)
Cc1ccc2cc3cc(C(=O)NCCCN4CCCCCC4)oc3nc2c1	none
C=CCc1ccc(OCC(O)CN2CCCCC2C)c(OC)c1 (stereo unspecified)	none
CCOC(=O)c1cnc2c(Cl)c(Cl)ccc2c1N1CCN(C)CC1	none
O=C(CS(=O)(=O)Cc1ccccc1)Nc1ccc(Cl)cn1	none (no result: CYP2C9 inh, CYP2C19 inh, CYP2C9 act, CYP2C19 act)
O=C(CC(NS(=O)(=O)c1ccc(Cl)cc1)c1ccco1)NCc1ccco1 (stereo unspecified)	CYP2C19 inh 61
CCCCn1cnc2c(cnn2-c2ccc(F)cc2)c1=O	CYP2C9 inh 56.0
CCOc1ccc(-c2nnc3ccc(SCC(=O)NCc4ccco4)nn23)cc1	none
COC(=O)c1ccc(Oc2cc(C)nc(SC)n2)cc1	CYP2C9 inh 72.1, CYP2C19 inh 86.2
COc1ccccc1NC(=O)N1CCCC1C(=O)NC1CCCCC1 (stereo unspecified)	none
O=C(/C(=C/O)N=Nc1ccccc1)c1ccncc1	CYP2C9 inh 68, CYP2C19 inh 96
CCN1CC2=C(OC(N)=C(C#N)C2c2cccs2)/C(=C\c2cccs2)C1 (stereo unspecified)	none
CCOc1ccccc1CN1C(=O)c2ccccc2C1C(=O)NCC1CCCO1 (stereo unspecified)	none
O=c1c2c3nc4ccccc4nc3n(-c3cccc(F)c3)c2ncn1Cc1ccc2c(c1)OCO2	none (no result: sEH inhibitor, sEH activator)
COCCNC(=O)c1cnn2c1NC(c1ccco1)CC2C(F)(F)F (stereo unspecified)	none (no result: CYP2C9 inh, CYP2C19 inh, CYP2C9 act, CYP2C19 act)
Clc1ccc(C(c2nnnn2C2CCCC2)N2CCN(Cc3ccncc3)CC2)cc1 (stereo unspecified)	CYP2C9 inh 90.5, CYP2C19 inh 98.1
COCCNC(=O)CCCCCn1c(=S)[nH]c2ccccc2c1=O	none
O=C1CCCN1c1ccc(S(=O)(=O)Oc2cccc(Cl)c2)cc1[N+](=O)[O-]	CYP2C19 inh 66.5
CC1(C)OC(=O)N(Cc2ccco2)C1(C)O (stereo unspecified)	none
CCOc1ccccc1C(=O)N1CCC(C(=O)c2ccc(F)cc2)CC1	none (no result: CYP2C9 inh, CYP2C19 inh, CYP2C9 act, CYP2C19 act)
CCOC(=O)C1CCCN(C(=O)C2c3ccccc3Oc3ccccc32)C1 (stereo unspecified)	CYP2C9 inh 64, CYP2C19 inh 97
CCSc1nc2ccccc2n1Cc1nc(N)nc(N(C)C)n1	CYP2C9 inh 66, CYP2C19 inh 90
CCOc1ccc(C(CCc2ccccc2)NC(=O)c2ccccc2OC)cc1OCC (stereo unspecified)	CYP2C9 inh 85, CYP2C19 inh 64
O=C(NCc1ccco1)N1c2ccccc2Sc2ccccc21	CYP2C9 inh 57.5, CYP2C19 inh 50.0

Bioassay records as filed in PubChem BioAssay.
